Results as given in the supplement of paper PMC10477191.
± gives the standard deviation of the averaged measurements.

Each compound was assayed on Drosophila virilis antennal basiconic sensillum AB3 (assay: odor-evoked OSN spike response (post minus pre-stimulus); higher = stronger neuronal excitation). Conditions: odor dilution: 10^-4.
Procedure: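 Single sensillum recordings from antennal basiconic sensilla of D. virilis. A 500 ms pulse of odorant (10^-4 in mineral oil or DMSO) was delivered; the response is the change in spike frequency between the 1 s pre- and post-stimulus windows (spikes/s).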
CC(C)=O [acetone] was tested, and the “odor-evoked OSN spike response” value was 92.2 ± 20 spikes/s.
